Source: publication PMC4336329 (PLoS ONE, 2015)
Out of some 310,000 compounds screened, about 14,000 (4.5%) showed an effect of 50% or more. The effect is printed as a negative number. Shown is part of a subset that was picked to be rich in strong results.

target: human ether-à-go-go-related gene (hERG) potassium channel (human, UniProt Q12809); test: primary screen, population patch clamp on CHO cells stably expressing hERG; higher = less effect of the substance
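Note: peak tail current of the secondary pulse compared with the same well before compound.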

human ether-à-go-go-related gene (hERG) potassium channel, sequence (Q12809 whole entry, looked up): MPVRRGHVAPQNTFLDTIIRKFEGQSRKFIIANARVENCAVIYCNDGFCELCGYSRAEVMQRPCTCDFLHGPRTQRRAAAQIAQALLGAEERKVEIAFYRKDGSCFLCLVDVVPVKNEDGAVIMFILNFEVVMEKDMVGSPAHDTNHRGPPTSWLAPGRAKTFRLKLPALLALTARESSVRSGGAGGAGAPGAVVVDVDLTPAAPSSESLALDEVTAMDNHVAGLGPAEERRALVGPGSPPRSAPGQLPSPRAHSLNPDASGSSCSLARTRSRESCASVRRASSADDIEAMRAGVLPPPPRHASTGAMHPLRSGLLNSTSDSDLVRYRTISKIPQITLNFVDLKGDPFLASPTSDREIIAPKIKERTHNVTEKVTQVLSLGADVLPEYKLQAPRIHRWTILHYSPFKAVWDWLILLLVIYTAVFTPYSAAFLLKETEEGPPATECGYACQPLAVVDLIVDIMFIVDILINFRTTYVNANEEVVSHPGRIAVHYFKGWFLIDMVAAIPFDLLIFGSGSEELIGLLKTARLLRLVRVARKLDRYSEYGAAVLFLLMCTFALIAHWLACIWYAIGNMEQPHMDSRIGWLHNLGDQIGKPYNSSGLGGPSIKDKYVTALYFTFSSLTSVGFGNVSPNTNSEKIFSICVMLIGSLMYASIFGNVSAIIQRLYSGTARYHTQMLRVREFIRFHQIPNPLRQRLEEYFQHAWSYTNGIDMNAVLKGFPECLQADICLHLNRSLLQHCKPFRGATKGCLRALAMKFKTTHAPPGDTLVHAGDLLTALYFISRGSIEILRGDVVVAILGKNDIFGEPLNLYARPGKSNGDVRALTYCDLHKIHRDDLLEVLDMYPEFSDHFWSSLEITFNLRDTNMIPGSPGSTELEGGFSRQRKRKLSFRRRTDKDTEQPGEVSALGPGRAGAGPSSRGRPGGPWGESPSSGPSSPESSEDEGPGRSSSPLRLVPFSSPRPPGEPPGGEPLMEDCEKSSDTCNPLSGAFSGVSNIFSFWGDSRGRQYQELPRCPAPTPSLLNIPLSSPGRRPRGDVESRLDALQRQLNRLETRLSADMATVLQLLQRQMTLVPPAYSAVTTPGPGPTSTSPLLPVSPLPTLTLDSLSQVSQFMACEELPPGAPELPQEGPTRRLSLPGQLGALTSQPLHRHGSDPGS

First: CCCc1nc(SCc2ccccn2)c2c(=O)n(C)c(=O)n(C)c2n1
Second: CCc1nc(SCc2ccccn2)c2c(=O)n(C)c(=O)n(C)c2n1
The “hERG current change (%, negative = inhibition) at 10uM” value of the first is lower: -59.1% for the first, 0.896% for the second.

Going from Cn1c(=O)c2c(SCc3ccccn3)nc(CC(C)(C)C)nc2n(C)c1=O to CC(C)c1nc(SCc2ccccn2)c2c(=O)n(C)c(=O)n(C)c2n1, the “hERG current change (%, negative = inhibition) at 10uM” value rises from -79.4% to 5.32%.

First: Cn1c(=O)c2c(SCC(=O)NCc3ccco3)nc(CC(C)(C)C)nc2n(C)c1=O
Second: CCc1nc(SCC(=O)NCc2ccco2)c2c(=O)n(C)c(=O)n(C)c2n1
The “hERG current change (%, negative = inhibition) at 10uM” value of the first is lower: -57.4% for the first, -0.832% for the second.

Going from CCCc1nc(SCC(=O)NCc2ccco2)c2c(=O)n(C)c(=O)n(C)c2n1 to Cn1c(=O)c2c(SCc3ccccn3)nc(C3CC3)nc2n(C)c1=O, the “hERG current change (%, negative = inhibition) at 10uM” value rises from 0.943% to 6.51%.

Compared with Cc1ccccc1-c1nc(SCc2ccccn2)c2c(=O)n(C)c(=O)n(C)c2n1, Cc1ccccc1NC1=NS(=O)(=O)c2ccccc21 is lower in “hERG current change (%, negative = inhibition) at 10uM” value: 28.7% for the first, 4.25% for the second.

First: Cc1ccc(N(C)S(=O)(=O)c2ccc3[nH]cc(C(=O)NCCCN4CCOCC4)c(=O)c3c2)cc1C
Second: CCOc1ccc(OCC)c(NC(=O)CN(c2ccc(C)cc2)S(=O)(=O)c2c(C)noc2C)c1
The “hERG current change (%, negative = inhibition) at 10uM” value of the first is lower: -16.5% for the first, 3.31% for the second.

Going from Cc1ccc(Nc2ncccc2C(N)=O)cc1 to O=C(CN1CCN(c2ccccn2)CC1)Nc1ccc(OC(F)(F)F)cc1, the “hERG current change (%, negative = inhibition) at 10uM” value falls from 19.5% to -29.9%.

First: CCOC(=O)N1CCN(CCC(=O)Nc2ccc(Br)cc2)CC1
Second: CCOC(=O)N1CCN(CCC(=O)Nc2ccc(OC)cc2)CC1
The “hERG current change (%, negative = inhibition) at 10uM” value of the first is lower: -33.2% for the first, -1.76% for the second.

Compared with Cl.O=C(CN1CCOCC1)Nc1ccc(OC(F)(F)F)cc1, Cl.O=C(CN1CCCC1)Nc1ccc(OC(F)(F)F)cc1 is lower in “hERG current change (%, negative = inhibition) at 10uM” value: -8.1% for the first, -41.1% for the second.

Going from O=C(CN1CCc2ccccc2C1)Nc1ccc(OC(F)(F)F)cc1 to CN1CCN(CC(=O)Nc2ccc(OC(F)(F)F)cc2)CC1.Cl, the “hERG current change (%, negative = inhibition) at 10uM” value falls from -6.92% to -65.1%.

Compared with CCN1CCN(CC(=O)Nc2ccc(OC(F)(F)F)cc2)CC1.Cl, CCOC(=O)N1CCN(CCC(=O)Nc2ccc(OC(F)(F)F)cc2)CC1 is higher in “hERG current change (%, negative = inhibition) at 10uM” value: -69.1% for the first, -63.3% for the second.

First: CC1CCC(C(C)C)C(OC(=O)C2=C3c4ccccc4S(=O)(=O)N3CC2)C1 (stereo not drawn)
Second: CN(C)S(=O)(=O)N1CCN(C(=O)N2CCCCCC2)CC1
The “hERG current change (%, negative = inhibition) at 10uM” value of the first is higher: 12.3% for the first, -12.2% for the second.
